Screening results (PubChem BioAssay)
Compounds with a hit are over-represented: about 4.5% of the library has one in this group of screens.
DAX1 inh-1 = DAX1 (NR0B1) inhibitors, primary screen, cell-based, HEK293, Gal4-DAX1, luciferase luminescence. Nuclear receptor subfamily 0 group B member 1 (Homo sapiens), P51843. HEK293 Gal4-DAX1 luciferase reporter. inhibition, % at 6.75 µM. hit rate 0.99% among 340,000. AID 504766, 2011;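 active = inhibition above the mean over all tested compounds plus 3 SD, cut at about 4.2% in these data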;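 also: 0% = DAX1-transfected cells with DMSO and 100% = empty-vector control cells with DMSO; inhibition shows as a rise in luminescence from relieved DAX1 repression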
FXN GAA850 act = FXN promoter activators, primary screen, cell-based, luciferase luminescence, HEK293 lucGAA850. HEK293 lucGAA850 FXN promoter luciferase reporter, 24 h; percent of 10 µM SAHA response. activation, % at 6 µM. hit rate 0.56% among 360,000;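 active = activation above the average of all compounds screened plus 3 SD, cutoff fixed separately per campaign, cut at about 7.5% in these data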;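 also: 0% = DMSO wells and 100% = 10 µM SAHA wells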
hgDAF12 agonist = H. glycines DAF-12 receptor agonists, primary screen, cell-based, luminescence, HEK293, GAL4 fusion, UAS-luciferase; Nuclear hormone receptor DAF-12 (Heterodera glycines), GAL4 fusion; HEK293 GAL4-hgDAF12 UAS-luciferase reporter, agonist luminescence; normalized to butyrate control; activation, % at 6.8 µM; hit rate 1.8% among 370,000;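 active = activation above a cutoff set at the mean of all screened compounds plus 3 SD, cut at about 10% in these data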;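 also: 0% = DMSO wells and 100% = sodium butyrate wells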
DAX1 inh-2 = DAX1 (NR0B1) inhibitors on StAR promoter, primary screen, cell-based, luminescence, SF-1 (NR5A1), full-length DAX-1 | HEK293T StAR-luciferase reporter, SF-1/DAX-1 repression relief | inhibition, % at 6.8 µM | hit rate 1.1% among 370,000;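 active = inhibition above the mean over all tested compounds plus 3 SD, cut at about 3.6% in these data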;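 also: 0% = DAX-1 cells with DMSO and 100% = cells lacking DAX-1 with DMSO; higher inhibition means more luminescence from relief of DAX-1 repression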
hcDAF12 agonist = H. contortus DAF-12 nuclear receptor activators, primary screen, cell-based, luminescence, HEK293, lit1-tk-luc reporter; HEK293 hcDAF-12 lit1-tk-luc reporter; 0% DMSO, 100% Δ7-dafachronic acid; hit rate 1.4% among 370,000; AID 652067, 2013; activation, % at 6.8 µM;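 active = activation above the mean of all tested compounds plus 3 SD, cut at about 5.5% in these data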;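 also: 100% = response to 3 µM Δ7-dafachronic acid high control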
ssDAF12 agonist = S. stercoralis DAF-12 nuclear receptor activators, primary screen, cell-based, luminescence, HEK293, GRIP1 co-expression, lit1-tk-luc. Nuclear hormone receptor DAF-12 (Strongyloides stercoralis). activation, % at 6.8 µM. AID 652126, 2013. hit rate 1% among 370,000. HEK293 ssDAF-12/GRIP1 lit1-tk-luc reporter; % of 3 µM dafachronic acid response;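 active = activation above the mean over all tested compounds plus 3 SD, cut at about 0.9% in these data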;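 also: 0% = DMSO-only wells and 100% = 3 µM delta7-dafachronic acid wells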
LXR ag = LXR agonists, Gal4 luciferase reporter, confirmation, counter-screen for hcDAF-12 agonist project, cell-based, luminescence, HEK293, H. contortus campaign; shares compounds with hcDAF12 agonist; HEK293 Gal4-LXR tk-luc reporter, 24 h; normalized: DMSO 0%, positive control 100%; activation, % at 6.8 µM; 3,400 tested, under 10 active;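 active = mean percent activation of the reporter above a cutoff set as the average over tested compounds plus their standard deviation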
Target sequence (P55055 whole entry, looked up, the tested form may be a part): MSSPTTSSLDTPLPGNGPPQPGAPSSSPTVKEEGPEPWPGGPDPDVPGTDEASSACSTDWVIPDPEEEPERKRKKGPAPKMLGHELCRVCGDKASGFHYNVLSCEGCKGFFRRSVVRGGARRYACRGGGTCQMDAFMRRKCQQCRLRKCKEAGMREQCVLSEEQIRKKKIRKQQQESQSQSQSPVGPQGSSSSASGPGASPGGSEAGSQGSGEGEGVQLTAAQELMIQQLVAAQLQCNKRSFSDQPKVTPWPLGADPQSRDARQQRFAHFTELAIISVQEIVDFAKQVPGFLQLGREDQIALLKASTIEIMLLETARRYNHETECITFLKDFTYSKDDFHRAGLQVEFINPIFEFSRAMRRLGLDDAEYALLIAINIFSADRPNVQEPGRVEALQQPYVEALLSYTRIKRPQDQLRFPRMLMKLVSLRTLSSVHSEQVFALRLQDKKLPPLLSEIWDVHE
hcDAF12 conf = H. contortus DAF-12 receptor agonists, confirmation, cell-based, luminescence, HEK293, lit1-tk-luc, triplicate | shares compounds with hcDAF12 agonist | HEK293 hcDAF-12 lit1-tk-luc reporter; % of Δ7-dafachronic acid response | activation, % at 6.8 µM | hit rate 61% among 3,400 | AID 743032, 2013;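 active = mean activation across triplicate tests above the threshold derived from the earlier primary screen, cut at about 5.5% in these data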;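 also: 0% = DMSO only wells and 100% = 3 µM Δ7-dafachronic acid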
* hit, by the source's call; · = no result shown.

SMILES	DAX1 inh-1	FXN GAA850 act	hgDAF12 agonist	DAX1 inh-2	hcDAF12 agonist	ssDAF12 agonist	LXR ag	hcDAF12 conf
Cc1ccc(-c2nc(NCCN(C)C)c3ccccc3n2)cc1	2.7	7.0	5.1	1.6	13.9*	0.3	0.2	8.7*
C/C(=N/NC(=O)c1ccc(Br)o1)c1cccc(NC(=O)c2ccc(C)o2)c1	3.0	6.4	9.6	1.4	1.3	-0.5	·	·
O=C(O)c1cc(-c2c[nH]c3ccccc23)nc2cc3ccccc3cc12	·	3.9	6.3	2.0	8.7*	1.6*	0.1	9.0*
CN(C)c1cccc(/C=C(\C#N)c2ccccc2)c1	0.4	1.2	19.0*	-1.0	7.1*	1.2*	1.8	9.0*
COc1cc(S(=O)(=O)n2cnc(C)c2)ccc1Cl	0.2	0.9	-0.6	0.5	-0.1	0.6	·	·
Cc1c(C(=O)NC2CCN(Cc3ccccc3)C2)oc2c(Cl)cccc12 (configuration not stated)	0.1	0.9	-0.9	0.3	7.0*	-0.6	-0.3	2.1
Cc1ccnc(NC(=O)Nc2cccc(F)c2)c1	-0.6	0.9	17.0*	3.7*	16.4*	1.5*	2.0	14.6*
Cc1[nH]n(-c2ccccc2)c(=O)c1N=Nc1ccc(Cl)cc1	0.1	0.1	1.9	-0.4	8.6*	-0.4	0.0	4.6
CCC(C)CNC(=O)CN1C(=O)C2CCCCN2C(=O)c2ccccc21 (configuration not stated)	·	·	-1.9	0.5	0.2	-0.6	·	·
CCCCN1C(=O)c2ccccc2NC1c1ccc(OC)c(COc2ccc(NC(C)=O)cc2)c1 (configuration not stated)	·	·	2.3	·	-1.7	-1.6	·	·
COc1cc(/C=N/NC(=O)c2nnn(-c3nonc3N)c2C(C)C)ccc1O	-0.1	1.6	12.4*	-0.4	6.7*	-1.5	-0.4	1.1
Cc1ccc(/C=N/Nc2cccc3cccnc23)c(O)c1	0.1	7.2	6.9	1.8	7.5*	0.6	1.6	17.1*
Cc1nc(NC(=O)c2ccncc2)sc1C(=O)N(C)C	-0.2	2.5	-1.5	0.3	-1.6	-0.4	·	·
CCCCCCCCN1C(=O)[C@@H](CC(=O)NCCCOCCCC)C[C@@]2(C(=O)OC)C1=C[C@H](C(C)C)O[C@@H]2C1CC1	·	·	-0.7	-0.5	-0.4	-1.0	·	·
Cc1ccc(C(=O)N2CCC3(CC2)Oc2ccc(F)cc2C(=O)C32CC(c3cccnc3)=NO2)s1 (configuration not stated)	-0.9	-3.2	-0.1	-0.5	0.7	-1.4	·	·
O=C(CC(SCCO)c1ccc([N+](=O)[O-])cc1)c1ccco1 (configuration not stated)	0.1	2.7	0.4	-1.4	7.1*	-1.8	0.1	1.2
Cc1ccc(S(=O)(=O)N2CN(CC3CCCO3)c3nc4ccccc4nc32)c(C)c1 (configuration not stated)	0.2	1.8	3.3	0.6	8.1*	-0.6	-0.4	0.1
Cc1oc(-c2nc3ccccc3n2C)cc1C(=O)c1ccccc1	-1.8	0.8	9.2	3.0	10.6*	1.2*	1.8	13.4*
COc1ccc(C(=O)c2[nH]c(N)c(C(=O)c3c[nH]c4ccccc34)c2-c2ccc(OC)cc2)cc1	·	·	-0.1	-0.1	-0.7	-0.4	·	·
C/C(=N\Nc1nc2ccccc2[nH]1)c1cc2ccccc2o1	0.0	6.0	7.9	1.6	7.4*	0.1	0.6	8.7*
CC(=O)Oc1ccccc1N(C(C)=O)S(=O)(=O)c1ccc2ccccc2c1	-0.1	3.4	-2.1	0.1	-3.1	-1.4	·	·
COc1ccccc1Cc1c(-c2ccccc2)nc2c3ccccc3ccn12	·	·	7.8	1.0	6.6*	1.4*	0.0	6.0*
Cc1c(OC(=O)c2ccc([N+](=O)[O-])cc2)c2c(c[n+]1C)COC(C)(C)OC2	-0.3	0.9	·	·	·	·	·	·
COC1=C[C@H](C(=O)NC2CCN(Cc3ccccc3)CC2)[C@H](C)[C@@H](c2ccccc2)CC1=O	·	·	0.1	0.1	-1.8	-0.9	·	·
CC(C)CCNC(=O)C1CCN(c2cncnc2)CC1	·	·	3.9	0.0	0.7	-1.3	·	·
SMILES	DAX1 inh-1	FXN GAA850 act	hgDAF12 agonist	DAX1 inh-2	hcDAF12 agonist	ssDAF12 agonist	LXR ag	hcDAF12 conf
O=C(CN1CCC(NC(=O)NC2CCCC2)CC1)Nc1ccc2c(c1)OCCO2	·	·	-0.2	-0.9	-1.8	-0.9	·	·
O=C(COC(=O)C1COc2ccccc2O1)Nc1cccc(Cl)c1 (configuration not stated)	0.3	0.8	0.0	-0.1	1.7	-0.7	·	·
COc1ccc(C(=O)C2(C(=O)NCCO)CC(c3ccccn3)=NO2)cc1 (configuration not stated)	·	·	0.1	0.5	-0.3	0.0	·	·
C#CCCC(=O)Nc1sc2c(c1-c1nc3ccccc3s1)CCN(C(C)C)C2	·	·	8.3	·	9.7*	-0.3	0.2	2.1
O=C(O)c1ccc(-c2noc(-c3ccccc3F)n2)cc1	-2.9	1.3	7.5	2.5	6.8*	0.4	1.7	7.0*
O=C(NCc1cccnc1)C(=O)Nc1cc2c3c(c1)CC(=O)N3CCC2	1.2	1.8	·	·	·	·	·	·
O=C(C[n+]1cc(Br)cc2ccccc21)c1ccc(Cl)cc1	0.2	2.4	1.2	-0.3	8.2*	0.0	-0.1	3.1
COc1ccc(Cl)cc1NC(=O)COC(=O)c1ccc(Cl)nc1	-0.3	0.2	5.4	-0.4	6.7*	0.6	-0.2	2.0
Cc1cc(C(=O)Nc2ccc3c(c2)OCCO3)c(C)o1	0.5	2.4	8.8	3.2	4.4	-0.4	·	·
Cc1ncc(CO)c(CO)c1O	0.2	-1.5	2.6	0.3	-1.4	-0.9	·	·
COc1ccc(C2=NN(S(C)(=O)=O)C(c3ccc4nccnc4c3)C2)cc1 (configuration not stated)	0.4	3.6	6.9	1.4	8.4*	0.5	0.3	3.9
CCOC(=O)CC[C@@]1(C(=O)OCC)C[C@@H](CC(=O)NCC23CC4CC(CC(C4)C2)C3)C(=O)N2CCCC=C21	·	·	-0.8	-1.6	-2.0	-1.5	·	·
